The values that follow come from PubChem BioAssay.

Results filed as inconclusive are left out. Activity calls are given as the source filed them. Cut-off read from the data, not from the text of the source, unless noted: active = percent of DMSO control GFP below about 86%; inactive = the rest, inconclusive results apart.

Assay [1] is described as follows: rapamycin-like changes in RPL19A-GFP expression – cell-based, S. cerevisiae, multiplex flow cytometry, primary screen (AID 1862).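 Note: lower values mimic rapamycin by blocking the RPL19A rise seen in DMSO cells.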 Particulars: S. cerevisiae RPL19A-GFP strain, flow cytometry fluorescence, 3 h; at 10 µM; stronger effect = lower value.
Assay [2] can be described thus: TOR pathway GLN3 branch reporter MEP2-GFP changes – S. cerevisiae, multiplex flow cytometry, primary screen (AID 1867;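 active = GFP response, as percent of the DMSO control, above the screen-wide mean plus 3 SD, about 139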;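 note: median GFP channel fluorescence of barcode-gated MEP2-GFP cells measured by flow cytometry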). Particulars: S. cerevisiae MEP2-GFP strain, 3 h, at 10 µM, stronger effect = higher value, 100% means same as DMSO wells.
A short description of assay [3]: TOR pathway RTG branch CIT2 reporter changes – S. cerevisiae, GFP fusion, multiplex flow cytometry, primary screen (AID 1870;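 active = percent response above a set limit, the screen-wide mean plus 3 SD, cut at about 130% in these data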;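 note: barcoded CIT2-GFP strain pooled with four other GFP strains with rapamycin as positive control; median GFP fluorescence per well over plate mean of DMSO wells so 100% = DMSO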). Particulars: S. cerevisiae CIT2-GFP expression, 3 h, at 10 µM, stronger effect = higher value.
A short description of assay [4]: TOR pathway LAP4-GFP level changes – S. cerevisiae, multiplex flow cytometry, primary screen (AID 1873;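 active = GFP signal, as percent of the solvent control, above the screen mean plus 3 SD, about 149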). Particulars: S. cerevisiae LAP4-GFP expression, 3 h, at 10 µM, stronger effect = higher value.
Assay [5] is described as follows: yeast AGP1-GFP level changes, GLN3 branch – cell-based, multiplex flow cytometry, S. cerevisiae, primary screen (AID 1887;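 active = GFP signal above the screen-wide mean plus 3 SD, that is over about 124.5% of the solvent control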;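 note: AGP1-GFP fusion strain of S. cerevisiae within a five-strain barcoded multiplex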). The conditions noted are these: 3 h, at 10 µM, stronger effect = higher value.
Assay [6] is described as follows: reduced mouse 2C T cell binding to pMHC/ICAM-1 vesicles – MLPCN validation set, flow cytometry, LFA-1/ICAM-1 modulator project, pilot screen (AID 2523;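 active = response below a set limit, under 55% cells CD8-positive and vesicle-bound, and CD8 cells' 90th-percentile brightness under 279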;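 for vesicle binding response: mean PE anti-B7-1 fluorescence of CD8+ cells relative to row control; 100% = QL9-loaded vesicles with DMSO vehicle in the same plate row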). The conditions noted are these: 2C mouse CD8+ T cells, at 7 µM, stronger effect = lower value; double positive events: measured here: CD8+/vesicle+ event percentage.
For assay [7], the target named is Integrin beta-1 (Homo sapiens) + Integrin alpha-4 (Homo sapiens) (UniProt P13612+P05556). Description: alpha4beta1 integrin LIBS antibody binding reduction – U937 cells, HUTS-21 mAb, flow cytometry, validation set, VLA-4 allosteric modulator project, pilot screen (AID 2674;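 active = inhibition above 50%, about 3 SD of the validation set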;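 note: antibody binding induced by the VLA-4 ligand LDV present at three times its Kd; 0% = LDV ligand with antibody and no compound and 100% = antibody without LDV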). Particulars: HUTS-21 LIBS mAb binding, at 6.7 µM, stronger effect = higher value, binding induced by LDV ligand.
Sequence of Integrin beta-1 (Homo sapiens) + Integrin alpha-4 (Homo sapiens) (P05556 whole entry, looked up): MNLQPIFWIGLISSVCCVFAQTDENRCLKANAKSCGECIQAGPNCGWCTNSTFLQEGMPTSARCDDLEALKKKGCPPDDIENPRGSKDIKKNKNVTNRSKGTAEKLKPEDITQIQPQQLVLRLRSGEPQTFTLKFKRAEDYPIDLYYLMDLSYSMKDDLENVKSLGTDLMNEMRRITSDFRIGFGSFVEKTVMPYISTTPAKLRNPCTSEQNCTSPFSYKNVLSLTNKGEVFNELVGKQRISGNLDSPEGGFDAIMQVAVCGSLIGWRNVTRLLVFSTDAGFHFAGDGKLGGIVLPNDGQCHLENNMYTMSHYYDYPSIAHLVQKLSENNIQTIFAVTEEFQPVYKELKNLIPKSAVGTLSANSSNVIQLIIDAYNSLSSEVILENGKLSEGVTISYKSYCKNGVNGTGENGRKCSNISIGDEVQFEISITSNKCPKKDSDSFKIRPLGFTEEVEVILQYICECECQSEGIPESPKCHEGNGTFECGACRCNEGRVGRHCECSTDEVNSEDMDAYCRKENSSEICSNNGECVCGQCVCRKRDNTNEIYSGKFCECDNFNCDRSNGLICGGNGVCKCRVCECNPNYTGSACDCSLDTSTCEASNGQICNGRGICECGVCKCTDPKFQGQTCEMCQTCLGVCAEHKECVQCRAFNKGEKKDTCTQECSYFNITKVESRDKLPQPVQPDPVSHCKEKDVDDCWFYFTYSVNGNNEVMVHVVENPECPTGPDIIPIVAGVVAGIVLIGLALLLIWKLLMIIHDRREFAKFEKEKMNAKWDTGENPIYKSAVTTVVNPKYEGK
Sequence of Integrin beta-1 (Homo sapiens) + Integrin alpha-4 (Homo sapiens) (P13612 whole entry, looked up): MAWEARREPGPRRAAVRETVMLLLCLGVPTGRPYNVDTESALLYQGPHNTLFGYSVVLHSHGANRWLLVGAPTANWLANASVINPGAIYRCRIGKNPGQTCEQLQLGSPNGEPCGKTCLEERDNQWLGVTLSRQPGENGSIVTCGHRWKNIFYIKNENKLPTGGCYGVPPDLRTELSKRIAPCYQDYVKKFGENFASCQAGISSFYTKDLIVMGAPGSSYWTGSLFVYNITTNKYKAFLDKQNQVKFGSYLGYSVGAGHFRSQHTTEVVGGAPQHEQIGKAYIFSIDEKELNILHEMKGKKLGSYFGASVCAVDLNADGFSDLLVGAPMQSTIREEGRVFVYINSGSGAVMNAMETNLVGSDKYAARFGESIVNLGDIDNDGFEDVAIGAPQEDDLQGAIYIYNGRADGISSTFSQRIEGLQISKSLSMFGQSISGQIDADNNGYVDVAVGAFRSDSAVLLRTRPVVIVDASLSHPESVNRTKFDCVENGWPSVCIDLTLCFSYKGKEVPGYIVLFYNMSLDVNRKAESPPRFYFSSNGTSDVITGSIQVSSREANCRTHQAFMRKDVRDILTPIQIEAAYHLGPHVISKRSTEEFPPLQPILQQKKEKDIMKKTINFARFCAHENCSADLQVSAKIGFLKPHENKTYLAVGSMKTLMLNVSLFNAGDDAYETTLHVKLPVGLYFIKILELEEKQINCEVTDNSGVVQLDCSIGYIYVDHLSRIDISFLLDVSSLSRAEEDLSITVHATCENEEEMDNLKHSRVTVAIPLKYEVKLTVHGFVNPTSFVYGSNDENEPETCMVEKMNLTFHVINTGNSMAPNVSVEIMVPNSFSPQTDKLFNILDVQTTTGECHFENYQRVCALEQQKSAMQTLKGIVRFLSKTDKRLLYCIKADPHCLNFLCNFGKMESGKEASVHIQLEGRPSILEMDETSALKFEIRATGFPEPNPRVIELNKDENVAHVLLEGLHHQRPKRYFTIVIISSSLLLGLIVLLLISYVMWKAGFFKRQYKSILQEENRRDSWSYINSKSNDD

Assay [8] is described as follows: calorie-restriction mimetic ROS inhibitors, yeast – validation compound set, pilot screen (AID 2706;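 active = superoxide response below 65% of plate, a cut near 3 SD across the whole screen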;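 note: yeast exposed to compound for one week at 30 degrees C before staining; 100% = mean of all compound wells on the same plate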). The conditions noted are these: S. cerevisiae aging, superoxide DHE fluorescence; at 10 µM; stronger effect = lower value.
In assay [9] the target is Beta-adrenergic receptor kinase 1 (Homo sapiens) (UniProt P25098). Description: GRK2 binders displacing RNA aptamer, biochemical, validation, human GRK2, bead flow cytometry (AID 488806;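 active = aptamer binding inhibition above 30%, about 3 SD of noise from non-fluorescent compounds; inactive = inhibition at or below 30%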). The conditions noted are these: bead-bound GRK2, FAM-aptamer displacement, at 10 µM, stronger effect = higher value.
Sequence of Beta-adrenergic receptor kinase 1 (Homo sapiens) (P25098 whole entry, looked up): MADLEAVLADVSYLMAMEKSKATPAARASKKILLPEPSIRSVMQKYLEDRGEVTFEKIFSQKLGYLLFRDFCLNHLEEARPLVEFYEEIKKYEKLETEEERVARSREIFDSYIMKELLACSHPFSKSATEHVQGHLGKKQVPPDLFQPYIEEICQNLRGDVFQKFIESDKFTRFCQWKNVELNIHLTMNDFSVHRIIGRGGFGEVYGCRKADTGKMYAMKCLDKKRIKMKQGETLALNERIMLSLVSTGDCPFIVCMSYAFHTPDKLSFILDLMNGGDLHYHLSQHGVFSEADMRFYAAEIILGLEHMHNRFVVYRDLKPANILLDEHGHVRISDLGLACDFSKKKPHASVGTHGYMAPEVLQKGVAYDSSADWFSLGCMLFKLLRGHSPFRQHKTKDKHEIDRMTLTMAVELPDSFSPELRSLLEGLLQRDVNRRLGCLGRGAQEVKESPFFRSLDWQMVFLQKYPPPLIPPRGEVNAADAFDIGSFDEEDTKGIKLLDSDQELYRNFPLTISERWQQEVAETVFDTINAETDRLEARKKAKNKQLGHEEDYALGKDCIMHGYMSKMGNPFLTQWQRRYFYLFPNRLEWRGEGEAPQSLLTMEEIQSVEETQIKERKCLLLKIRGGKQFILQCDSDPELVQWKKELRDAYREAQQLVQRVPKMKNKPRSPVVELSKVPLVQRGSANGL
For assay [10], the target named is Beta-2 adrenergic receptor (Homo sapiens) (UniProt P07550). Description: agonist-induced loss of surface beta2AR – cell-based, FAP fluorogen, flow cytometry, validation set, pilot screen (AID 504459;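 active = percent response above 42, roughly 3 SD of non-fluorescent test compounds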;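 note: agonist-driven loss of surface beta2AR via internalization measured by FAP dye flow cytometry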). The conditions noted are these: Am2.2-beta2AR cells, at 10 µM, stronger effect = higher value.
Sequence of Beta-2 adrenergic receptor (Homo sapiens) (P07550 whole entry, looked up): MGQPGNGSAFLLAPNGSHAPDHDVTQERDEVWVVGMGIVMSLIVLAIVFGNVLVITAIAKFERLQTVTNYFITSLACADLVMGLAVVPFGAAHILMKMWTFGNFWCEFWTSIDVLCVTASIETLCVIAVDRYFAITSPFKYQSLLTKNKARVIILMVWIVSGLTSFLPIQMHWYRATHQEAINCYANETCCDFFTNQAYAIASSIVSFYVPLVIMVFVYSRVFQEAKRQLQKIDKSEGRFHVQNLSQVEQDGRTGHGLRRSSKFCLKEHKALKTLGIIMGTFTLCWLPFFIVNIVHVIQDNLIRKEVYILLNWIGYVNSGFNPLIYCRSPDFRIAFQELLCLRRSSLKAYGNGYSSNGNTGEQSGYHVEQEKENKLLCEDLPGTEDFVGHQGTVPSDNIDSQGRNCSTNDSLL
For assay [11], the target named is AP-2 complex subunit beta (Homo sapiens) (UniProt P63010). The assay is described as follows: beta-arrestin/AP2 interaction blockers – biochemical, validation set, GST-AP2 beads, flow cytometry, pilot screen (AID 504541;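 active = inhibition above 54%, about 3 SD of non-fluorescent compounds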;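 note: AP2 carries R879A mutation and is captured from E. coli lysate; bead-bound FITC arrestin peptide fluorescence measuring arrestin peptide binding to AP2; 0% = DMSO wells and 100% = excess unlabeled arrestin peptide control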). Particulars: FITC arrestin peptide, at 10 µM, stronger effect = higher value, AP2 beta2 appendage fragment, R879A mutant.
Sequence of AP-2 complex subunit beta (Homo sapiens) (P63010 whole entry, looked up, the tested form may be a part, one chain of several): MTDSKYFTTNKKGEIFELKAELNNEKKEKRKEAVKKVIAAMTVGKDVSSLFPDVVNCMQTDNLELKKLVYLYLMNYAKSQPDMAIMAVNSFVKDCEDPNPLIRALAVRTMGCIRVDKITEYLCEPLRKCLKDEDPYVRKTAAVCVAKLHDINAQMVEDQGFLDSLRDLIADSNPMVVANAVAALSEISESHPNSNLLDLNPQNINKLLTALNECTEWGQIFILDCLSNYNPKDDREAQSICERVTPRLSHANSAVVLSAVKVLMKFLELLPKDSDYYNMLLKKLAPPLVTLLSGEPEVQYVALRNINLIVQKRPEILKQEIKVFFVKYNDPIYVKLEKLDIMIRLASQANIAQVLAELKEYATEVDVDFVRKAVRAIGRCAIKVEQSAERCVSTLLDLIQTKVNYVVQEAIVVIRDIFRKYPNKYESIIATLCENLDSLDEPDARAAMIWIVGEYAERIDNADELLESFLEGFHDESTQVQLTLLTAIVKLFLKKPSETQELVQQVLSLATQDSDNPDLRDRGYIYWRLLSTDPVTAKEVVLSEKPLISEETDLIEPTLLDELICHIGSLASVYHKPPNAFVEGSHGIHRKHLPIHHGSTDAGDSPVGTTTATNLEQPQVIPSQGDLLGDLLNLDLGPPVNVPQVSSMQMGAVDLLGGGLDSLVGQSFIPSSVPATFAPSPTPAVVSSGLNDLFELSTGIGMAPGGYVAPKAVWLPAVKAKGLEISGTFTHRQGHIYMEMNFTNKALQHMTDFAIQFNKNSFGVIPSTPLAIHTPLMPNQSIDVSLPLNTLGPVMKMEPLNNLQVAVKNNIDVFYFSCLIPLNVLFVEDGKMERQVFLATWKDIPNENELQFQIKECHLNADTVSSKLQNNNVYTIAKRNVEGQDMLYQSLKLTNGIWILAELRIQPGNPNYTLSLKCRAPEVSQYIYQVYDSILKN
The nature of assay [12]: cytosolic pH regulators acting via V-ATPase – S. cerevisiae, pHLuorin, HTS validation (AID 504600; in the data active = response above about 15%;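 note: plate controls were DMSO for no effect and reference compound for full effect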). The conditions noted are these: V-ATPase proton transport, at 10 µM, stronger effect = higher value.
The test system of assay [13] is anti-desmoglein-3 scFv antibody binding to human DSG3. Description: blockers of pathogenic pemphigus antibody–desmoglein-3 binding – biochemical, validation compound set, bead-based, flow cytometry, pilot screen (AID 588368;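 active = binding below the plate cutoff, the plate median minus 3 SD, with a reading above zero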;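 note: signal is the median channel fluorescence of bead-bound GFP antibody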). The conditions noted are these: Protein G beads, DSG3-Fc, scFv-GFP binding, at 10 µM, stronger effect = lower value.
Assay [14] is described as follows: Nile Red efflux blockade in pump-expressing yeast – validation compound set, multiplex, phenotypic, pilot screen (AID 588506;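 active = efflux inhibition above 0.42, the validation set average plus 4 SD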;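 note: Nile Red retained in cells so higher fluorescence means more efflux inhibition; 0 = negative control wells and 1 = enniatin B 25 µM full block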). The conditions noted are these: S. cerevisiae pump-expressing triplex, Nile Red efflux flow cytometry; at 10 µM; stronger effect = higher value; the pumps come from Candida albicans.
In assay [15] the target is ATP-binding cassette sub-family B member 6 (Homo sapiens) (UniProt Q9NP58). Description: blockers of ABCB6-driven porphyrin uptake – K562-ABCB6 cells, flow cytometry, validation set, pilot screen (AID 588550;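 active = inhibition above the screen-wide mean plus 3 SD, about 51%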;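 note: 0% = DMSO wells and 100% = benzethonium chloride 70 µM positive control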). Particulars: K562-ABCB6 porphyrin accumulation, 1 h, at 10 µM, stronger effect = higher value.
Sequence of ATP-binding cassette sub-family B member 6 (Homo sapiens) (Q9NP58 whole entry, looked up): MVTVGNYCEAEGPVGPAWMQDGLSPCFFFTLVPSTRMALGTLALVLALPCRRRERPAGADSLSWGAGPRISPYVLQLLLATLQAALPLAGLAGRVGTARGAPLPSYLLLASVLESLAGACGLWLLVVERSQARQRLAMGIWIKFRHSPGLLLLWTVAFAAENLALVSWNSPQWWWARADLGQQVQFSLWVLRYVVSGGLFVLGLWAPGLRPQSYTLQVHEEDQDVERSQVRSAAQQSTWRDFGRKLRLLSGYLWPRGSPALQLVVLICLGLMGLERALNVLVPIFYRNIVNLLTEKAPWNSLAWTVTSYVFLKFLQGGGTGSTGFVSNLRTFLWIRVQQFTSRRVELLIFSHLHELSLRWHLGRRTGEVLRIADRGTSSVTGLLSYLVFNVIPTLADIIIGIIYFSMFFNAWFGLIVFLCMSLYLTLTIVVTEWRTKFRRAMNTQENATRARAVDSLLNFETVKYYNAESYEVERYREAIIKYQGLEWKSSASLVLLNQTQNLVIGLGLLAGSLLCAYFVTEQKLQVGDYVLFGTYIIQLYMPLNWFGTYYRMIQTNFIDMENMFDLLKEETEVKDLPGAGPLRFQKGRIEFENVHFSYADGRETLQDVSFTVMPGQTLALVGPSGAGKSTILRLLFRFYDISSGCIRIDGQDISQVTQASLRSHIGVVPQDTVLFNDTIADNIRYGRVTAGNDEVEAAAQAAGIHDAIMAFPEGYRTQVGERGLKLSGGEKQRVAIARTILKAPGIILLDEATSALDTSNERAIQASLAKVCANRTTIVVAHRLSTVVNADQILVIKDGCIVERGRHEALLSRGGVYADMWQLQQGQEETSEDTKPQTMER
Assay [16] is described as follows: AML differentiation inducers, ER-HoxA9 marrow cells – cell-based, GFP/MAC1 double positive, flow cytometry, validation set, primary screen (AID 588685;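 active = differentiation response of at least 50%, scaled between solvent and reference control, from cells with both markers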;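 note: compound exposure lasts four days before antibody staining and flow analysis; 0% = DMSO wells and 100% = 5 µM fulvestrant positive control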). The conditions noted are these: stronger effect = higher value, normalized: vehicle 0, fulvestrant 100.

As to `O=C(Cc1ccccc1)NNC(=O)Cc1ccccc1`, in assay [1], the percent of DMSO control GFP is 101% (inactive). Moreover, the GFP response vs DMSO in assay [2] was 108% (inactive); in assay [4], 94% (inactive). Besides, the percent response of DMSO control in assay [3] was 102% (inactive). In assay [5], the GFP response, % of DMSO was 98.9% (inactive). The compound also registered a double positive events in [6] of 63.3%. The vesicle binding response in assay [6] is 224% (inactive). The figures for the inhibition in assay [7], in [11] and in [15] were -5.64% (inactive), 53.7% (inactive) and 2% (inactive), respectively. For the same compound, the superoxide response (% of plate) in [8] was 113% (inactive). For the same compound, the aptamer binding inhibition in assay [9] was -1% (inactive). For the same compound, the response was -7.57% (inactive) in assay [10] and -12.3% (inactive) in assay [12]. Besides, the binding (% of control) in assay [13] is 91.9% (inactive). The efflux inhibition (fraction of control) in assay [14] is 0.27 (inactive). In addition, the differentiation response in [16] is 24.7% (inactive).
With `COc1ccc(CCN2CNc3c(c(=O)n(C)c(=O)n3C)C2)cc1OC`, the percent of DMSO control GFP in assay [1] is 99.8% (inactive). For the same compound, the GFP response vs DMSO was 103% (inactive) in [2] and 118% (inactive) in assay [4]. The percent response of DMSO control in assay [3] was 102% (inactive). In [5], the GFP response, % of DMSO was 116% (inactive). The double positive events in assay [6] was found to be 60.5%. The vesicle binding response in assay [6] was 214% (inactive). The inhibition in [7] was -1.97% (inactive); in assay [11] it was -4.43% (inactive); in assay [15], -5% (inactive). Further, in assay [8], the superoxide response (% of plate) was 93.5% (inactive). For the same compound, the aptamer binding inhibition in [9] was -4% (inactive). For the same compound, the response was -3.69% (inactive) in [10] and -9.61% (inactive) in [12]. Also, the binding (% of control) in assay [13] is 99.7% (inactive). The efflux inhibition (fraction of control) in [14] is 0.04 (inactive). Also, the differentiation response in assay [16] is -4% (inactive).
Turning to `OC(CCN1CCCC1)(c1ccccc1)C1CCCCC1` (stereo not given), the percent of DMSO control GFP in [1] was 87.3% (inactive). Besides, the values for the GFP response vs DMSO in assay [2] and in [4] were 134% (inactive) and 80.9% (inactive), respectively. In addition, the percent response of DMSO control in assay [3] was 102% (inactive). For the same compound, the GFP response, % of DMSO in assay [5] was 89.4% (inactive). Moreover, the double positive events in assay [6] stood at 63.6%. In addition, the vesicle binding response in [6] was 284% (inactive). Besides, the inhibition in assay [7] was 0.64% (inactive); in assay [11] it was 34.9% (inactive); in assay [15] it was 109% (active). The superoxide response (% of plate) in assay [8] was 93.8% (inactive). In addition, the aptamer binding inhibition in [9] was -1% (inactive). For the same compound, the values for the response in assay [10] and in [12] were 6.72% (inactive) and -6.1% (inactive), respectively. In assay [13], the binding (% of control) is 97.4% (inactive). Besides, the efflux inhibition (fraction of control) in assay [14] is 0.12 (inactive). The differentiation response in [16] is -4.91% (inactive).
For the compound `O=C(O)CCCc1ccccc1`, the percent of DMSO control GFP in assay [1] is 104% (inactive). For the same compound, the GFP response vs DMSO in assay [2] is 96.2% (inactive); in assay [4] it was 76.9% (inactive). For the same compound, the percent response of DMSO control in assay [3] was 115% (inactive). The GFP response, % of DMSO in assay [5] was 99.7% (inactive). This compound showed a double positive events in [6] of 61.7%. For the same compound, the vesicle binding response in [6] was 264% (inactive). The inhibition in [7] was -4.6% (inactive); in assay [11], -6% (inactive); in [15], 19% (inactive). The superoxide response (% of plate) in assay [8] is 107% (inactive). Further, in assay [9], the aptamer binding inhibition is 5% (inactive). The response is -7.69% (inactive) in assay [10] and 2.2% (inactive) in [12]. The binding (% of control) in assay [13] is 96.1% (inactive). The efflux inhibition (fraction of control) in [14] was 0.02 (inactive). Further, in assay [16], the differentiation response is 0.24% (inactive).
Consider `Cc1occc(=O)c1O`, for which, in assay [1], the percent of DMSO control GFP is 92.4% (inactive). For the same compound, the GFP response vs DMSO in assay [2] was 112% (inactive); in assay [4] it was 71% (inactive). Besides, the percent response of DMSO control in assay [3] is 110% (inactive). Moreover, in assay [5], the GFP response, % of DMSO was 86.1% (inactive). Besides, the double positive events in assay [6] worked out at 65.3%. Moreover, in [6], the vesicle binding response is 198% (inactive). Moreover, the inhibition was -5.18% (inactive) in assay [7], -5.01% (inactive) in assay [11] and 3% (inactive) in assay [15]. Besides, in assay [8], the superoxide response (% of plate) is 100% (inactive). The aptamer binding inhibition in assay [9] was 1% (inactive). For the same compound, the results for the response in assay [10] and in assay [12] were -9.02% (inactive) and -1.14% (inactive), respectively. Further, in [13], the binding (% of control) is 98.1% (inactive). Also, the efflux inhibition (fraction of control) in assay [14] is -0.06 (inactive). The differentiation response in assay [16] is -4.91% (inactive).
